Compound activity: PubChem BioAssay, National Center for Advancing Translational Sciences (NCATS)
In the library only some 0.81% were active in any assay of this set; here they are far more common.
TRHR agonist-1 = TRH receptor (human) agonism | P34981 | TRHR cells, calcium flux fluo-8, FDSS agonist mode | activation, % at 2 µM | 0.18% of 360,000 active | AID 493084; in the data active = activation above about 30%
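Steps: seed TRHR cells overnight; add fluo-8 no-wash Ca dye, RT 30 min–1.5 h; record 10 s baseline; pin-transfer compounds; monitor fluorescence 1 cycle/s for the agonist window. Calcium increases flag candidate agonists.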
TRPML1 agonist = activates the human TRPML1 channel. activation, % (test concentration not listed). 0.12% of 410,000 active. Q9GZU1. TRPML1-expressing cells, Ca2+ dye fluorescence, FDSS. AID 624414; in the data active = activation above about 50%; inconclusive = mostly about 30% to 49%
Target sequence (Q9GZU1 whole entry, looked up): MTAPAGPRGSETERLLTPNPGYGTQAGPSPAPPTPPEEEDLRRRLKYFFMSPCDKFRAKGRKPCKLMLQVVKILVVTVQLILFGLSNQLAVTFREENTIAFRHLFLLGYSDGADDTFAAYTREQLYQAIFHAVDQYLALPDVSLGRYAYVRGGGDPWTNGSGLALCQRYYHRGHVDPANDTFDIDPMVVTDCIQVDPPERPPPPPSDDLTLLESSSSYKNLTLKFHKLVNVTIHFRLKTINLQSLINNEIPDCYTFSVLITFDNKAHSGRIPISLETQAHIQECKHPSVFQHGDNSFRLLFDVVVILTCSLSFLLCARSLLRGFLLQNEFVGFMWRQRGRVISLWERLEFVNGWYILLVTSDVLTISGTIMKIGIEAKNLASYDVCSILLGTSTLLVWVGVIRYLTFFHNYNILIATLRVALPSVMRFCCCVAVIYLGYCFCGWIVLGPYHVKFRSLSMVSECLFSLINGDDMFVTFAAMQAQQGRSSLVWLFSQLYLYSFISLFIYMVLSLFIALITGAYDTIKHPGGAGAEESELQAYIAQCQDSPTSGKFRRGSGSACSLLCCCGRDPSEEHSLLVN
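Calcium fluorescence on an FDSS kinetic reader gave the read-out. Tet-induced TRPML1-DL cells were plated overnight, dye-loaded (Ca8 with quencher, 45-90 min, room temperature, dark), then read 110 s after compound addition, and again 110 s after 4uM final 54-4 (EC80).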
TRPML1 inh = inhibitors of human TRPML1 channel; TRPML1-inducible cells, Ca2+ dye fluorescence, FDSS; stronger effect = lower value; inhibition of EC80 agonist-evoked calcium signal; AID 624415; Q9GZU1; 0.02% of 390,000 active; activity change, negative = inhibition, % (no concentration beside the values); in the data active = activity change below about -50%; inconclusive = between about -30% and that limit;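 note: stimulus is agonist 54-4 at its EC80 concentration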
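TRPML1-DL cells, Tet-induced overnight (~16 h, 37 °C) at 1,500 cells/well, were loaded with Ca8 no-wash dye plus quencher for 45-90 min at room temperature. Compounds were pinned during FDSS kinetic reading; agonist 54-4 at EC80 (4 uM final) then added.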
TRHR enhancer-1 = allosterically enhances the human TRH receptor; P34981; TRHR cells, fluo-8 calcium fluorescence, EC20 TRH enhancement; enhancement, % at 2 µM; 0.66% of 360,000 active; AID 493056; in the data active = enhancement above about 30%
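TRHR-expressing cells loaded with fluo-8 calcium dye were read kinetically (ex 480/em 530) during compound addition, then stimulated with an EC20 of TRH (10 nM final). Enhancement of the Gq-mediated intracellular calcium response was scored.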
TRHR enhancer-2 = confirmation of human TRH receptor allosteric enhancers | 970 tested, under 10 active | TRH receptor cell assay, enhancer confirmation qHTS | activity change, negative = inhibition, % at 46.1 µM | shares compounds with TRHR enhancer-1;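 note: compound effect scored on response to added TRH at EC20 of 10 nM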
TRHR agonist-2 = confirmation of human TRH receptor agonists | shares compounds with TRHR enhancer-1 | TRHR-expressing cells, agonist activation read-out | Potency, µM (series often up to 46.1 µM), usual class: activators | 8% of 970 active | AID 493078; note: nearly all actives have a fitted effect of over 75% in size
Of the large screens only hits and unclear results are named; the others gave an inactive call (follow-up assays come after a bar, where shown). Unless noted, calls come from the whole dose curve; as a rule, active = well fitted curve in the direction sought with a large enough effect; inconclusive = small, poorly fitted or top-dose-only effect, or another doubt; inactive = no such curve, though single readings can be large; an effect the other way counts as inactive or inconclusive.

COc1ccc(CCNC(=O)CN(C2CCCCC2)S(C)(=O)=O)cc1OC	none
Cn1c(N)c(C(=O)COC(=O)CCC2CCCCC2)c(=O)n(C)c1=O	TRHR enhancer-1 46 | TRHR enhancer-2 inactive | TRHR agonist-2 inactive
COc1cccc(CNS(=O)(=O)c2cc3c4c(c2)CCC(=O)N4CCC3)c1	none
CN1CCN(c2nc(-c3cccnc3)nc3scc(-c4ccccc4)c23)CC1	none
COc1ccc(-c2nc3ccccn3c2Nc2ccccc2C)cc1	none (no result: TRHR agonist-1, TRPML1 inh, TRHR enhancer-1)
Cc1ccccc1-n1c(C)nnc1SC(C)C(=O)NCc1ccco1 (stereo not given)	none (no result: TRHR agonist-1, TRPML1 inh, TRHR enhancer-1)
Cn1nc(C(=O)NCc2ccc(F)cc2)cc1C(=O)NCc1ccc(F)cc1	TRHR enhancer-1 46.1 | TRHR enhancer-2 inactive | TRHR agonist-2 inactive
COc1cc(NC(=O)[C@@H](NC(=O)N2CCn3c2nc2ccccc23)C(C)C)cc(OC)c1	TRHR enhancer-1 43 | TRHR enhancer-2 inactive | TRHR agonist-2 inactive
Cc1cc(Oc2c(C(F)(F)F)oc3c(CN4CCC(C)CC4)c(O)ccc3c2=O)cc(C)c1Cl	none
Cc1ccc(CNS(=O)(=O)c2cc3[nH]c(=O)c(=O)[nH]c3cc2C)cc1	none
O=C(/C=C/c1cn(CC(O)CN2CCCCC2)c2ccccc12)c1cccs1 (stereo not given)	TRHR agonist-1 36 | TRHR enhancer-2 inactive | TRHR agonist-2 inconclusive
C=CCN(Cc1cn(C)nc1-c1cccc(Cl)c1)C1CCS(=O)(=O)C1 (stereo not given)	TRHR enhancer-1 46.2 | TRHR enhancer-2 inactive | TRHR agonist-2 inactive
COC(=O)[C@H](CC(C)C)NS(=O)(=O)NC(=O)OC(C)(C)C	none (no result: TRHR agonist-1, TRPML1 inh, TRHR enhancer-1)
O=C(NCC(c1ccco1)N1CCCCC1)c1ccc(S(=O)(=O)Nc2ccccc2)cc1 (stereo not given)	none
COc1ccccc1NC(=O)C1(C)Cc2ccccc2C(=O)O1 (stereo not given)	none
O=C(/C=C/c1cn(CC(O)CN2CCCCCC2)c2ccccc12)c1ccccc1 (stereo not given)	none
O=C(NCc1ccc(Cl)cc1)c1ccc(CNS(=O)(=O)c2ccc(F)cc2)cc1	none
CCCC(=O)c1ccc(N2CCN(C(=O)c3cccs3)CC2)c(F)c1	none
Cc1cccc(-n2ncc3c(N(C)C4CCCCC4)ncnc32)c1	TRHR enhancer-1 49 | TRHR enhancer-2 inactive | TRHR agonist-2 inactive
S=C(Nc1ccc(Cl)cc1)N1CCN(C2CCCCC2)CC1	TRHR enhancer-1 53 | TRHR enhancer-2 inactive | TRHR agonist-2 inactive
